Experiment in all cases: NCI-60 one-dose screen, 48 h (100 = growth as untreated, 0 = no growth, -100 = all killed)
What all share (conditions): 10 µM unless noted

In experiment [1] the test system is SK-MEL-2 melanoma.
Experiment [2] concerns EKVX NSCLC.
Experiment [3] deals with SN12C renal.
The subject of experiment [4] is UO-31 renal.
Experiment [5] concerns TK-10 renal.
Experiment [6] concerns ACHN renal.
The subject of experiment [7] is CAKI-1 renal.
The test system of experiment [8] is A498 renal.
In experiment [9] the test system is CCRF-CEM leukemia.
For experiment [10], the system named is SR leukemia.
Experiment [11] relates to RPMI-8226 leukemia.
For experiment [12], the system named is OVCAR-8 ovarian.
Experiment [13] has as its system OVCAR-5 ovarian.
Experiment [14] relates to OVCAR-4 ovarian.
Experiment [15] relates to SK-OV-3 ovarian.
In experiment [16] the test system is IGROV1 ovarian.
The test system of experiment [17] is OVCAR-3 ovarian.
In experiment [18] the test system is HS 578T breast.
For experiment [19], the system named is NCI/ADR-RES ovarian.
Experiment [20] has as its system MOLT-4 leukemia.

Compounds without any hit were thinned out: in the full panel of roughly 83,000, 20% have a hit.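 Percent growth is the endpoint: 0 to 100 indicates growth inhibition (40 means 60% inhibition), 0 means no net growth, and negative values indicate cell death.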 Values without a mark were called inactive. The source made the active and inactive calls. Rule for the calls: active = growth percent below 10; inactive = the rest.

`O=C(Nc1cccc(N=Cc2c(O)ccc3ccccc23)c1)c1ccccc1`: the growth in experiment [1] was 87.9%; in experiment [2] it was 93.8%; in experiment [3], 99%; in experiment [4] it was 65.9%; in experiment [5], 92.4%; in experiment [6], 96.3%. In addition, the growth was 84.7% in experiment [7]; 103% in [8]; 90.8% in experiment [9]; 101% in experiment [10]; 94.6% in experiment [11]; 93% in experiment [12]. The growth in [13] was 108%; in [14], 88.1%; in experiment [15], 90.4%; in [16], 101%; in [17], 103%; in [18], 97.4%. In addition, the growth in experiment [19] was 103%.

On to `NC(=S)N1N=C(c2ccc(Cl)cc2)CC1c1cc2ccccc2[nH]c1=O` (stereo unspecified), for which the growth was 103% in [1]; 109% in experiment [2]; 104% in experiment [3]; 82.7% in experiment [4]; 109% in [5]; 107% in [6]. For the same compound, the growth in experiment [7] is 114%; in experiment [8] it was 89.5%; in experiment [20] it was 72.5%; in [10] it was 82.4%; in experiment [12], 111%; in [14], 100%. In addition, the growth in experiment [15] was 104%; in experiment [16] it was 101%; in [17], 119%; in experiment [18], 112%; in experiment [19] it was 108%.

For `COc1ccccc1-[n+]1cc(-c2ccc(-c3ccccc3)cc2)n2c1CCCCC2`, the growth is -27% (active) in experiment [1]; 9.1% (active) in experiment [2]; 0.949% (active) in [3]; 74.7% in experiment [4]; 7.69% (active) in experiment [5]; 32.5% in experiment [6]. Besides, the growth is 72.6% in experiment [7]; 9.77% (active) in experiment [8]; 17.2% in experiment [9]; 8.54% (active) in experiment [10]; -14.7% (active) in [11]; 2.74% (active) in experiment [12]. For the same compound, the growth in experiment [13] is 18.4%; in [15], -18.1% (active); in experiment [16], 16.6%; in [17], 9.07% (active); in experiment [18], 22.1%; in [19] it was 86.9%.

As to `CCN1CCN(Cc2ccc(NC(=O)Nc3ccc(-n4ccc5c(NC(=O)c6ccccc6)nccc54)cc3)cc2C(F)(F)F)CC1`, the growth is -31.5% (active) in experiment [1]; 87.4% in [2]; 58.3% in [3]; -48.6% (active) in experiment [4]; 25.5% in experiment [5]; -46.3% (active) in experiment [6]. For the same compound, the growth in experiment [7] is 47.3%; in experiment [8], 105%; in [20], -32.8% (active); in experiment [10], -30.9% (active); in experiment [12], -28.5% (active); in [14], 78.8%. Besides, the growth was 62.7% in experiment [15]; 43.9% in [16]; -51.9% (active) in experiment [17]; 74.1% in experiment [18]; 27.8% in [19].

Consider `CC(=O)CC(c1ccc([N+](=O)[O-])cc1)c1c(O)c2ccccc2oc1=O` (stereo unspecified), for which the growth in experiment [1] is 97%; in experiment [2], 108%; in experiment [3], 92.2%; in experiment [4], 76.7%; in experiment [5], 105%; in [6], 98.1%. The growth in experiment [7] is 94.1%; in [8], 70.3%; in experiment [20], 100%; in experiment [10] it was 92.9%; in experiment [11], 108%; in experiment [12] it was 105%. For the same compound, the growth in experiment [13] is 100%; in [14] it was 110%; in [15], 108%; in [17] it was 109%; in experiment [18], 97.9%; in [19], 105%.

Turning to `COc1cc(NC(=O)CSc2nc3ccc(Cl)cc3c(=O)n2Cc2ccccc2)cc(OC)c1OC`, the growth was 77.6% in experiment [1]; 83.2% in experiment [2]; 88.5% in experiment [3]; 62.4% in experiment [4]; 72.9% in experiment [5]; 57.6% in experiment [6]. For the same compound, the growth in experiment [7] is 76.9%; in [8] it was 11.7%; in [9], 93.8%; in [12], 68.7%; in experiment [13] it was 85.4%; in [14] it was 81.1%. Further, the growth is 72% in experiment [15]; 84.9% in experiment [16]; 77.7% in experiment [17]; 47.4% in experiment [18]; 67.7% in experiment [19].

On to `COc1ccc(Oc2nc(Nc3ccc(N4CCOCC4)cc3)ncc2NC(=O)Nc2cccc(OC)c2)cc1`, for which the growth in [1] is 39.2%; in experiment [2] it was 84.6%; in experiment [3] it was 50.7%; in [4], 75.8%; in [5], 75.9%; in experiment [6] it was 68%. Further, the growth in [7] is 62.2%; in experiment [9], 68.1%; in experiment [20], 40.4%; in [10] it was 74.2%; in experiment [11], 56.8%; in experiment [12] it was 50.3%. For the same compound, the growth in experiment [13] is 103%; in [14] it was 75.8%; in [15] it was 87%; in experiment [16], 76.2%; in experiment [17], 68.4%; in [18], 60.5%. In addition, in experiment [19], the growth is 85.2%.

For the compound `CC(C)CCSc1nc(-c2ccc(F)cc2)c(C#N)c(N2CCCCC2)n1`, the growth in experiment [1] is 85.7%; in experiment [2], 97.2%; in experiment [3], 107%; in [4], 80.4%; in experiment [5] it was 97.4%; in experiment [6] it was 91.8%. Further, the growth in experiment [7] is 75.6%; in [9], 89.9%; in experiment [20], 70%; in experiment [10], 87.6%; in experiment [11], 91.2%; in experiment [12] it was 89.3%. Besides, the growth in [14] is 93.6%; in experiment [15], 105%; in experiment [17], 105%; in [18], 99.1%; in experiment [19] it was 99.2%.

As for `CS(=O)(=O)c1ccc(C(=O)N/N=C/c2ccc3c(c2)OCO3)cc1`, the growth is 89.1% in experiment [1]; 100% in [2]; 99.2% in [3]; 96.3% in [4]; 106% in experiment [5]; 105% in [6]. The growth was 93% in experiment [7]; 87% in experiment [9]; 70.8% in experiment [20]; 110% in experiment [10]; 102% in [11]; 93.8% in [12]. Besides, the growth in experiment [13] is 116%; in [14], 109%; in experiment [15] it was 107%; in experiment [16] it was 113%; in experiment [17], 99.4%; in experiment [18], 100%. For the same compound, the growth in [19] is 110%.
